CBFb-RUNX1 inh: inhibitors of human CBF-beta and RUNX1 interaction. AlphaScreen CBFb-His/RUNX1-biotin binding, biochemical. Q01196+Q13951. AID 1477. Potency, µM (highest dose often 59.8 µM), inactives show top-dose activity, negative = inhibition, actives largely listed as inhibitors. 230,000 tested, under 10 active; note: % of control where 0% means no effect
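Inhibition was taken as any reduction in AlphaScreen signal from the CBF-beta–RUNX1 pair (His and biotin tags, 30 nM each), measured after compound (15 min) and bead (90 min) incubations at room temperature.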
PNC inhibitor: blocks assembly of the perinucleolar compartment; PC3M PTB-GFP, PNC prevalence imaging, 16 h; stronger effect = lower value; activity change (PNC), negative = inhibition, % at 10 µM; actives 3.1% (n = 140,000); AID 2417;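 active = readout at or below -70, meaning at least 70% loss of cells showing the perinucleolar compartment, a nuclear body marking cancer cells; inconclusive = readout between -30 and a set limit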;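 note: plate controls were DMSO wells for no effect and camptothecin positive control wells for full effect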
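Compounds are pinned in duplicate onto adhered PC3M cells stably expressing GFP-tagged PTB and incubated 16 h at 37 C. Cells are then fixed, nuclei stained with Hoechst, and PNC-positive cells counted.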
HttQ103 aggreg: mutant huntingtin aggregation inhibition. actives 1.1% (n = 220,000). Potency, µM (top dose mostly 46.1 µM), for inactives: at the top dose activity change, negative = inhibition, hits mostly inhibitors. AID 1688. PC12 HttQ103-GFP aggregates, Acumen cytometry, 40 h; note: potency is the fitted concentration of half-maximal effect; % is set by controls: 0 for no effect and ±100 for the full control effect; nearly all actives have a fitted effect of over 60% in size
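Steps: seed 1500 PC12 HTTQ103-GFP cells/well; add tebufenozide, 100 nM final; add compound titration; add ATPLite reagent; quantify GFP aggregates by laser scanning cytometry.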
HPGD block: inhibitors of human 15-hydroxyprostaglandin dehydrogenase (HPGD); Potency, µM, for inactives: at the highest dose activity change, negative = inhibition, most hits filed as inhibitors; purified HPGD, NADH fluorescence kinetic, PGE2 substrate; actives 4.3% (n = 150,000); P15428; active = well fitted inhibition curve with a large enough effect, not every such curve was filed as active; inconclusive = small, poorly fitted or top-dose-only effect, or another doubt; inactive = no such curve, though single readings can be large or run the other way; note: potency is the fitted concentration of half-maximal effect; % is set by controls: 0 for no effect and ±100 for the full control effect
Target sequence (P15428 whole entry, looked up): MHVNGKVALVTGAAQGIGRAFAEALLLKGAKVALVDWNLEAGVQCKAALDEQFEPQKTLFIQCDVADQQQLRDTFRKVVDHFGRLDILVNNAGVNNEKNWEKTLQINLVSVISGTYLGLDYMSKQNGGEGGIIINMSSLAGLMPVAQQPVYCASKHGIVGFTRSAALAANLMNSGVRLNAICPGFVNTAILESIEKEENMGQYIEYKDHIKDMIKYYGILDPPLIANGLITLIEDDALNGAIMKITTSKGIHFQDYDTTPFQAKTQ
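20 nM HPGD preincubated 15 min at room temperature with compound in 50 mM Tris-HCl pH 8, 0.01% Tween 20. Started with 1 mM NAD+ and 30 uM prostaglandin E2; NADH fluorescence (360/450 nm) read 5 times over 30-s intervals, last minus first.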
HTT cytoprotect: protects HTT-Q103 PC12 cells, measured by ATP; Potency, µM (top dose mostly 56.4 µM), for inactives: cytoprotection (ATP increase), hits mostly activators; PC12 HTT-Q103 induced, cytoprotection, ATP luminescence, 40 h; actives 0.14% (n = 230,000); AID 1471; note: potency is the fitted concentration of half-maximal effect; % of control where 0% means no effect; nearly all actives have a fitted effect of over 45% in size
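Cells were plated at 1500 per well in phenol red-free DMEM with 5% equine and 5% calf serum. Tebufenozide (100 nM final) and compounds were added, then ATPlite reagent, and luminescence was read.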
ALDH1A1 inh: ALDH1A1 (human) enzyme inhibition. Potency, µM (top dose mostly 75.3 µM), without a hit: at the top dose activity, negative = inhibition, actives largely listed as inhibitors. actives 7.3% (n = 220,000). P00352. Purified ALDH1A1, NADH fluorescence, propionaldehyde substrate; active = well fitted inhibition curve with a large enough effect, not every such curve was filed as active; inconclusive = small, poorly fitted or top-dose-only effect, or another doubt; inactive = no such curve, though single readings can be large or run the other way;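 note: potency is the fitted concentration of half-maximal effect; plate controls were no enzyme wells and a reference inhibitor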
Target sequence (P00352 whole entry, looked up): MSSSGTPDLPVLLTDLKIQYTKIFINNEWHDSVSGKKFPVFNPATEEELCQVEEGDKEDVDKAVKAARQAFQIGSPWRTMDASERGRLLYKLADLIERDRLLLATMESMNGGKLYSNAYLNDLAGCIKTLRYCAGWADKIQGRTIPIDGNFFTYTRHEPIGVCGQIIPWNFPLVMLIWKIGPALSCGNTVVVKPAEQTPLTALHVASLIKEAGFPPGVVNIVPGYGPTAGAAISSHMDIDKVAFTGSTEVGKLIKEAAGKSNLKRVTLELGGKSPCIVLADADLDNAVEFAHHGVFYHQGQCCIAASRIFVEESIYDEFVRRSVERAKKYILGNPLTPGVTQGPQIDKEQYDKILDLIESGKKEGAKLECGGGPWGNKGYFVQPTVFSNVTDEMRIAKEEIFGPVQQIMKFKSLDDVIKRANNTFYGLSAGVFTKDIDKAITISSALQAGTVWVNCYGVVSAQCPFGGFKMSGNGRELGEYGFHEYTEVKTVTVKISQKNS
An asterisk follows results filed as active; ? = inconclusive; . = no result shown; [ ] = remark or other dose. In the library only some 11% were active in any assay of this set; here they are far more common. Unless noted, calls come from the whole dose curve; as a rule, active = well fitted curve in the direction sought with a large enough effect; inconclusive = small, poorly fitted or top-dose-only effect, or another doubt; inactive = no such curve, though single readings can be large; an effect the other way counts as inactive or inconclusive.

SMILES	CBFb-RUNX1 inh	PNC inhibitor	HttQ103 aggreg	HPGD block	HTT cytoprotect	ALDH1A1 inh
COc1ccc(NC(=O)CC2C(=O)N(C)C(=S)N2CCc2ccccc2)cc1 (centres undefined)	-2%	?	15%	-6%	-21%[0.074 µM]	0.89µM*
CC(C)Oc1ccc(OCCn2c(=S)[nH]c3c(N)ncnc32)cc1	-9%	.	-3%	.	-45%	10µM*
COc1ccccc1C/C(N)=N/OC(=O)c1ccco1	2%	.	17%[9.22 µM]	.	22%[10 µM]	-8%
CN1CCN(c2ccccc2NC(=O)c2cc3ccccc3o2)CC1	-1%	64	-1%	-9%	-23%	7%
Cc1nc(Nc2ccccc2)c2nc(-c3ccccc3)n(CCN3CCOCC3)c2n1	2%	.	.	?	-64%	?
COc1ccc(OC)c(NC(=O)Nc2ccccc2C)c1	-7%	9	-4%	-1%	-7%	4%
CSc1ccccc1-n1nnnc1SCC(=O)NCc1cccs1	6%	?	-10%	-11%	7%[10 µM]	16µM*
Cc1cc(-c2n[nH]c(=S)n2/N=C/C(Cl)=C/c2ccccc2)n[nH]1	-22%	0	?	6.3µM*	16%[10 µM]	?
O=C(CN1CCN(Cc2ccccc2)CC1)Nc1ccc(Cl)cn1	6%	?	-2%	1%	11%	?
Cc1ccc2[nH]c3c(c2c1)CN(C(=O)CN1CCCCC1)CC3	6%	.	-15%[9.22 µM]	.	6%[10 µM]	.
C[C@@](O)(/C=C/[C@H]1CC=CC(=O)O1)[C@@H](C[C@@H](O)\C=C/C=C\C=C\CO)OP(=O)(O)O	-4%[13.1 µM]	.	.	0%	7%[10 µM]	6%[13.5 µM]
O=C(OCC(=O)N1CCc2ccccc21)c1c2c(nc3ccccc13)CCCC2	-1%	-110*	-16%	.	-1%[10 µM]	3%
Cc1cc(Cl)c(OCCOCCN2CCCCC2)c(Br)c1	0%	-102*	13%	-12%	.	?
C[C@@H](C(=O)N[C@@H](CO)Cc1ccccc1)[C@@H]1C[C@@]1(C)[C@@H](NC(=O)OCc1ccccc1)c1ccccc1	3%	.	.	-4%	-64%	3%
Cc1nc([N+](=O)[O-])c(Br)n1Cc1ccc(Cl)c(Cl)c1	-4%	.	8.9µM*	.	7%[10 µM]	9%
COC(=O)c1c(NC(=O)CN2CCN(Cc3ccc4c(c3)OCO4)CC2)sc(C)c1C	-5%	32	-18%	-9%	-54%	13µM*
NC(=NCc1ccc(Cl)cc1Cl)NC(=O)c1nc(Cl)c(N)nc1N	-16%	.	.	.	3%	?
CCCCCCCCCCCCCCCC(=O)OC[C@H](O)[C@H]1OC[C@@H](O)[C@@H]1O	.	.	-6%	.	15%	.
O=C1C2=CC[C@@H]3C(=O)N(c4ccc(F)cc4F)C(=O)[C@H]3[C@H]2[C@H](O)[C@H]2O[C@H]12	-17%[13.1 µM]	.	.	.	3.2µM*	-6%[13.5 µM]
O=C(NCCCN1CCOCC1)c1cc2ccccc2o1	1%	29	5%	-1%	-2%	4%
N[C@@H](C(=O)O)c1ccc(C(=O)O)c(C(=O)O)c1	-1%	.	.	0%	-44%	16%
O=C(c1cccc(F)c1)N1CCC2(CCN(Cc3ccccc3)CC2)CC1	.	.	.	-4%	?	-2%
COc1ccc(-n2c(=O)c(C)nc3cnc(Nc4ccccc4)nc32)cc1	.	.	.	-6%	-63%	-4%
COC(=O)C(Cc1ccc(O)cc1)NC(=O)c1ccccc1OC (centres undefined)	-11%	-5	13%	-11%	8%	28µM*
COC(=O)C(C)Oc1ccc(Oc2nc(Cl)ccc2Cl)cc1 (centres undefined)	19%	.	-2%	.	10%	14%
SMILES	CBFb-RUNX1 inh	PNC inhibitor	HttQ103 aggreg	HPGD block	HTT cytoprotect	ALDH1A1 inh
COc1ccc(OCc2nnc3n2N=C(c2ccc(OC)cc2)CS3)cc1	-6%	4	19%	-30%	-9%	?
O=[N+]([O-])c1cccnc1N/N=C/c1ccccc1O	-3%	.	?	.	.	89µM*
O=[N+]([O-])c1cc(S(=O)(=O)Nc2cccc(C(F)(F)F)c2)ccc1-n1nnc2ccccc21	-15%	3	11µM*	32µM*	-46%	?
C[N+](C)(N)Cc1nc(-c2ccc(Cl)cc2)no1	.	.	.	-3%	-4%[10 µM]	-4%[13.5 µM]
COc1ccc2ncc(S(=O)(=O)c3ccccc3)c(N3CCC4(CC3)OCCO4)c2c1	-5%	2	-10%	0%	-24%[10 µM]	7.9µM*
CCOc1ccc(-c2nc[nH]c2[N+](=O)[O-])cc1	-1%	.	15%	.	-29%	3%
N#Cc1ccccc1-c1ccc2ncnc(NCCN3CCOCC3)c2c1	.	.	.	.	-14%	?
CC(C)=NOC[C@@H](O)COCc1ccco1	8%[13.1 µM]	.	.	.	-22%[10 µM]	-5%[13.5 µM]
O=C(Oc1ccccc1)N1CCC2(CC1)CCN(c1ccncc1)CC2	.	.	.	-3%	26%	?
CCC(=O)N1c2ccccc2-c2nnc(SC)nc2OC1c1ccc(N(C)C)cc1 (centres undefined)	0%[2.36 µM]	19	5%	-5%	-11%	16µM*
CC(=O)NC(=S)Nc1ccc(S(=O)(=O)Nc2nc(C)cc(C)n2)cc1	3%	.	-5%	.	?	-4%
O=C(COC(=O)c1ccccc1C(=O)c1ccc(Cl)c([N+](=O)[O-])c1)NC1CCCCCC1	-22%	-22	?	-17%	-96%	14µM*
COc1cccc(OC)c1C(=O)N1CCN(S(=O)(=O)c2ccccc2)CC1	7%	-99*	-15%	-6%	2%[10 µM]	-2%
O=C(c1ccc(Cn2c(=S)[nH]c3ccccc3c2=O)cc1)N1CCN(c2ccccn2)CC1	-17%	.	8%[9.22 µM]	.	-38%	?
O=C(O)c1ccc(NC2=C(Cl)C(=O)c3ccccc3C2=O)cc1	?	.	?	.	-97%[10 µM]	.
CC(C)=CCCC(C)NC(=O)NC1CCCCC1 (centres undefined)	0%	0	-4%	35µM*	1%[10 µM]	0%
COC(=O)c1ccc(NC(=O)CCS(=O)(=O)c2ccc(Br)cc2)cc1	-17%	.	-15%	.	-5%	-6%
CC1=CCC2C(=O)N(CCc3c[nH]c4ccccc34)C(=O)C2C1 (centres undefined)	2%	8	-4%	-16%	2%[10 µM]	-15%
Cc1cc(C)c2cc(CN(Cc3ccc4c(c3)OCO4)Cc3nnnn3Cc3ccco3)c(=O)[nH]c2c1	-16%	6	-30%	-28%	-20%[10 µM]	4.5µM*
Oc1cc(Cc2ccccc2)cnc1CN1CCCCC1	0%	43	?	25µM*	8%	25µM*
O=C(Nc1ccccc1)Nc1nnc(CSCc2ccccc2Cl)s1	-4%	-88*	?	-3%	5%[10 µM]	4%
O=C(CCc1ccc(S(=O)(=O)NCc2ccccc2)cc1)NCC1CCCO1 (centres undefined)	-4%	-106*	7%	-6%	-18%[10 µM]	-1%
CC(=O)c1ccc(Oc2ccc(C(C)=O)cc2)cc1	-1%	137	2%	?	-2%	9%
CCOc1ccc(OCCSc2nc3ccccc3[nH]2)cc1	8%	-92*	?	25µM*	9%[10 µM]	-6%
